Reference: PubChem BioAssay (Tox21)
Where “and” joins values, the source holds several entries; their conditions need not be identical. Equal values may be shown once. Results filed as inconclusive are left out. A number with no mark means an inactive call. Calls of active or inactive are those of the source. Calls come from the whole dose curve; as a rule, active = well fitted cell-killing curve with a large enough effect in the repeat runs; inconclusive = weak or mixed curves, or effect the other way; inactive = no such curve, though single readings can be large or run the other way.
% is set by controls: 0 for no effect and ±100 for the full control effect; potency is the fitted concentration of half-maximal effect.

Assay: qHTS assay to identify small molecule agonists of the RXR signaling pathway - cell viability counter screen (AID 1159529); note: nearly all actives have a fitted effect of over 50% in size
Conditions: RXR-alpha-bla HEK293T viability, CellTiter-Glo, 16 h; series mostly up to 76.8 µM; activity change, negative = cytotoxicity: at the top concentration
Source text: National Center for Advancing Translational Sciences [NCATS]
NIH Chemical Genomics Center [NCGC]
U.S. Environmental Protection Agency [EPA]
National Institutes of Environmental Health Sciences [NIEHS]
National Toxicology Program [NTP]
U.S. Food and Drug Administration [FDA]
The Retinoid X receptor (RXR), a nuclear hormone receptor expressed in liver, spleen, placenta, epidermis, central nervous system. These receptors are able to form homo and heterodimers with other nuclear receptors and due to this heterodimerizing ability, RXR functions as master regulators producing diverse physiological effects. Three subtypes of RXR exist; alpha, beta and gamma. Retinoid X receptor alpha (RXR-alpha) has potential roles in metabolic signaling pathways, skin alopecia, dermal cysts, cardiac development, insulin sensitization etc. Therefore screening environmental chemicals on RXR-alpha signaling can be used for the studies focused on such therapeutic applications. For quantification of RXR-alpha ligands signaling, GeneBLAzer RXR alpha-UAS-bla HEK 293T (Life Technologies, Carlsbad, CA) cells containing a beta-lactamase reporter-gene under control of Retinoid X receptor-alpha response element were used to screen Tox21 10K library. The cytotoxicity of the Tox21 compound library against the RXR-alpha HEK 293T cell line was tested in parallel by measuring cell viability using CellTiter-Glo assay (Promega Corporation, Madison, WI) in the same wells.
Tox21 Assay Protocol Summary:
RXR-alpha HEK 293T cells were dispensed at 2,000 cells/6 uL of assay medium containing 2% charcoal-stripped FBS using a Multidrop Combi (ThermoFisher Scientific, Waltham, MA) dispenser. The assay was performed in black wall/clear-bottom 1536-well plates (Greiner Bio-One North America Inc. Monroe, NC). Tetraoctyl ammonium bromide was used as a positive control in the cytotoxicity screen. After the assay plates were incubated at 37 C and 5% CO2 for 5 hr, 23 nL of compounds dissolved in DMSO, positive control or DMSO only were transferred to the assay plate by a Pintool station (Kalypsys, San Diego, CA). The assay plates were incubated at 37 C and 5% CO2 for 16 hr. One uL of LiveBLAzer B/G FRET substrate (Life Technologies) was added using a Flying Reagent Dispenser (FRD) (Aurora Discovery, San Diego, CA) and the plates were incubated at room temperature for 2 hr. Fluorescence intensity (405 nm excitation, 460/530 nm emission) was measured using an Envision plate reader (PerkinElmer, Shelton, CT). For cytotoxicity, 4 uL/well of CellTiter-Glo reagent was added into the assay plates using an FRD. After 30 min incubation at room temperature, the luminescence intensity was measured using a ViewLux plate reader (PerkinElmer).
With `CCN(CC)c1ccc2c(-c3ccc(S(=O)(=O)O)cc3S(=O)(=O)[O-])c3ccc(=[N+](CC)CC)cc-3oc2c1` the “activity change, negative = cytotoxicity” value was -24.1%.
In the case of `NC(=O)c1cccc([N+](=O)[O-])c1`, the “activity change, negative = cytotoxicity” value was 12.6%.
With `Nc1ccc(C(=O)O)c(O)c1` the “activity change, negative = cytotoxicity” value was 11.6% [at 35.3 µM].
For `CCCCCCCCCCCCOCCOCCOCCOCCOCCOCCOCCOCCOCCO`, the Potency was 16.9 µM (active).
With `CC1(C)CCC[C@]2(C)[C@H]3CCO[C@]3(C)CC[C@@H]12` the “activity change, negative = cytotoxicity” value was -6.46%.
In the case of `CN(C)CCN1CCN(c2cccc(Cl)c2)C1=O`, the “activity change, negative = cytotoxicity” value was -18% [at 35.3 µM].
With `O=[N+]([O-])c1cccc(C(F)(F)F)c1` the “activity change, negative = cytotoxicity” value was 4.11%.
With `O=C1c2ccccc2C(=O)N1SC1CCCCC1` the Potency was 48.9 µM (active) and 49 µM (active).
In the case of `CCCCCCCCCCCCCC[N+](C)(C)C`, the Potency was 10.6 µM (active) and 15.5 µM (active) and 21.3 µM (active).
In the case of `Cc1cc(-n2nc3ccc(Cl)cc3n2)c(O)c(C(C)(C)C)c1`, the “activity change, negative = cytotoxicity” value was 4.41% [at 35.3 µM].
In the case of `C=Cc1ccccc1C=C`, the “activity change, negative = cytotoxicity” value was -0.288% [at 200 µM].
With `OCCN1CCN(CCCN2c3ccccc3Sc3ccc(C(F)(F)F)cc32)CC1` the Potency was 23.9 µM (active).
With `COc1ccc2c(c1)c(CC(=O)OC/C=C(\C)CC/C=C(\C)CCC=C(C)C)c(C)n2C(=O)c1ccc(Cl)cc1` the “activity change, negative = cytotoxicity” value was -14.4% [at 35.3 µM].
For `CN(C)[C@@H](CCOc1cccc2ccccc12)c1ccccc1`, the Potency was 21.3 µM (active).
For `COC(=O)c1ccccc1OC`, the “activity change, negative = cytotoxicity” value was 5.54%.
In the case of `Cc1ccc(O)c(O)c1`, the “activity change, negative = cytotoxicity” value was -13.9%.
In the case of `CCCC[P+](C)(CCCC)CCCC`, the “activity change, negative = cytotoxicity” value was -15.3%.
For `CN1CCCCC1CCN1c2ccccc2Sc2ccc(S(C)=O)cc21` (stereo not given), the “activity change, negative = cytotoxicity” value was -25.4% [at 35.3 µM].
With `OC[C@@H](O)[C@@H](O)CO` the “activity change, negative = cytotoxicity” value was -3.85%.
For `CC1(C)CC(O)CC(C)(C)N1`, the “activity change, negative = cytotoxicity” value was -3.11%.
With `O=C(O)CCN(C1(C(=O)NO)CCCC1)S(=O)(=O)c1ccc(Oc2ccc(F)cc2)cc1` the “activity change, negative = cytotoxicity” value was 5.42%.
In the case of `CCC(=O)OC(=O)CC`, the Potency was 43.3 µM (active).
For `Cc1ccc(C(C)C)cc2c(C)ccc1-2`, the “activity change, negative = cytotoxicity” value was -5.5% [at 35.3 µM].
In the case of `CCOC(=O)c1ccc(C2CCC(NC[C@H](O)COc3ccc(O)c(NS(C)(=O)=O)c3)CC2)cc1` (stereo not given in full), the Potency was 10.1 µM (active).
With `O=C(O)Cc1ccccc1Nc1c(Cl)cccc1Cl` the Potency was “inactive”.
For `CCCCC(CC)COC(=O)CCCCC(=O)OCc1ccccc1` (stereo not given), the “activity change, negative = cytotoxicity” value was 5.39%.
For `O=C(O)c1cc(O)c2ccccc2c1O`, the Potency was 30.9 µM (active).
For `Cc1cccc(C(=O)O)c1O`, the “activity change, negative = cytotoxicity” value was -0.219% [at 35.3 µM].
For `CCCCCCC1CCCC(=O)O1` (stereo not given), the “activity change, negative = cytotoxicity” value was -16.6%.
For `CCCCCC/C=C\CCCCCCCC(=O)O`, the “activity change, negative = cytotoxicity” value was -9.44%.
For `CCCCCCCCCCC[C@@H](C[C@@H]1OC(=O)[C@H]1CCCCCC)OC(=O)[C@H](CC(C)C)NC=O`, the “activity change, negative = cytotoxicity” value was -10.4% [at 35.3 µM].
In the case of `CC(=O)Oc1cc2c(s1)CCN(C(C(=O)C1CC1)c1ccccc1F)C2` (stereo not given), the “activity change, negative = cytotoxicity” value was -18.7% [at 35.3 µM].
With `CCCCCCCC/C=C\CCCCCCCCN` the “activity change, negative = cytotoxicity” value was -1.48% [at 35.3 µM].
With `OC[C@H]1O[C@H](O[C@H]2O[C@H](CO)[C@@H](O)[C@H](O)[C@H]2O)[C@H](O)[C@@H](O)[C@@H]1O` the “activity change, negative = cytotoxicity” value was 5.85%.
In the case of `Cc1c(C)c2c(c(C)c1O)CC[C@@](C)(CCC[C@H](C)CCC[C@H](C)CCCC(C)C)O2`, the “activity change, negative = cytotoxicity” value was 0.417%.
With `Clc1sc(Cl)c(Cl)c1Cl` the “activity change, negative = cytotoxicity” value was 1.91%.
For `CCCCCc1ccc(Cl)cc1`, the “activity change, negative = cytotoxicity” value was 16.4%.
With `Cc1c(N)cccc1C(F)(F)F` the “activity change, negative = cytotoxicity” value was 3.88% [at 35.3 µM].
For `O=c1oc2cc(O)ccc2c2oc3cc(O)ccc3c12`, the “activity change, negative = cytotoxicity” value was 11.7%.
With `O[C@@H]([C@H](O)[C@H](O)CBr)[C@H](O)CBr` the “activity change, negative = cytotoxicity” value was 2.12%.
